Assay [1] in a line: NCI Yeast Anticancer Drug Screen. Data for the rad50 strain (AID 155).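 Also: 0% = growth of vehicle-only cultures of the same strain.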 The settings on record: S. cerevisiae rad50 strain growth inhibition, stronger effect = higher value. In short, it runs like this: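 Vehicle-treated cultures provide the reference for the growth inhibition reported for compound-exposed, repair-deficient yeast.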
Assay [2] is described as follows: NCI Yeast Anticancer Drug Screen. Data for the mec2-1 strain (AID 157). The settings on record: S. cerevisiae mec2-1 strain, stronger effect = higher value. In short, it runs like this:
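Strain: mec2-1 (DNA repair/cell cycle alteration). Compound exposure, then growth measured; inhibition expressed relative to vehicle.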

Assay [3] in a line: NCI Yeast Anticancer Drug Screen. Data for the sgs1 mgt1 strain (AID 161).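 Also: 0% = growth of cultures given vehicle only.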 The settings on record: S. cerevisiae sgs1 mgt1 strain, stronger effect = higher value. In short, it runs like this:
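Mutant yeast exposed to compound; growth scored against vehicle-only wells.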

Assay [4] can be described thus: NCI Yeast Anticancer Drug Screen. Data for the cln2 rad14 strain (AID 165).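 Also: 0% = growth equal to vehicle treated cultures.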 The settings on record: S. cerevisiae cln2 rad14 strain, stronger effect = higher value. In short, it runs like this: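 Compounds are applied to the cln2 rad14 yeast strain, and growth is then compared with that of vehicle-treated cultures to give inhibition.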
The nature of assay [5]: NCI Yeast Anticancer Drug Screen. Data for the bub3 strain (AID 167). The settings on record: S. cerevisiae bub3 mutant strain, stronger effect = higher value. The method, boiled down: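 Mutant yeast screening strain plus compound; vehicle-treated cultures serve as the 0% inhibition reference.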
Assay [6] is described as follows: NCI Yeast Anticancer Drug Screen. Data for the mlh1 rad18 strain (AID 175). As to conditions: S. cerevisiae mlh1 rad18 strain growth inhibition, stronger effect = higher value. The method, boiled down:
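Read-out is yeast growth inhibition, calculated against vehicle-only controls. The compound was applied to a strain engineered with DNA damage repair alterations.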

[7] abbreviates: at 5.0 µM (retest, dose inferred, filed as 0.5).
Where [8] appears, read: at 50.0 µM (retest, dose inferred, filed as 5.0).

“And” between values parts separate entries of the source, which are not always exact repeats. Equal values may be shown once. Compounds without any hit were thinned out: in the full panel of roughly 79,000, 15% have a hit. The source holds several records for some structures; these can differ, active in one and inactive in another. The source made the active and inactive calls. Rule as the data show it: active = growth inhibition above about 70%; inactive = the rest.

In the case of `CC(C)(S)C(N)C(=O)O` (centres undefined), the growth inhibition was -14% (inactive) in assay [1] (setting [7]); 4% (inactive) in assay [1] (setting [8]); -12.3% (inactive) and -14.5% (inactive) and 21.1% (inactive) in assay [1] (at 50.0 µM); 1% (inactive) in assay [2] (setting [7]); -8% (inactive) in assay [2] (setting [8]); -9.15% (inactive) and 2.8% (inactive) and -17.5% (inactive) in assay [2] (at 50.0 µM). Besides, the growth inhibition is -2% (inactive) in assay [3] (setting [7]); -9% (inactive) in assay [3] (setting [8]); -9.7% (inactive) and -11.3% (inactive) and 3% (inactive) in assay [3] (at 50.0 µM); 4% (inactive) in assay [4] (setting [7]); -1% (inactive) in assay [4] (setting [8]); -2.5% (inactive) and 45.3% (inactive) and 3.15% (inactive) in assay [4] (at 50.0 µM). Moreover, the growth inhibition was -9% (inactive) in assay [5] (setting [7]); -13% (inactive) in assay [5] (setting [8]); -13.6% (inactive) and -0.75% (inactive) and 24.6% (inactive) in assay [5] (at 50.0 µM); -3% (inactive) in assay [6] (setting [7]); -1% (inactive) in assay [6] (setting [8]); 6.8% (inactive) and 9.35% (inactive) and 3.55% (inactive) in assay [6] (at 50.0 µM).

As to `CCCCCCCCCCCCc1ccc(S(=O)(=O)O)cc1.[Cu+2]`, the growth inhibition in assay [1] (setting [7]) was -6% (inactive); in assay [1] (setting [8]), 88% (active); in assay [1] (at 50.0 µM) it was 90.3% (active); in assay [2] (setting [7]), 14% (inactive); in assay [2] (setting [8]) it was 70% (active); in assay [2] (at 50.0 µM) it was 64.9% (inactive). Besides, the growth inhibition was 6% (inactive) in assay [3] (setting [7]); 97% (active) in assay [3] (setting [8]); 41.2% (inactive) in assay [3] (at 50.0 µM); 2% (inactive) in assay [4] (setting [7]); 81% (active) in assay [4] (setting [8]); 17.3% (inactive) in assay [4] (at 50.0 µM). Also, the growth inhibition is -9% (inactive) in assay [5] (setting [7]); 82% (active) in assay [5] (setting [8]); 43.8% (inactive) in assay [5] (at 50.0 µM); 15% (inactive) in assay [6] (setting [7]); 93% (active) in assay [6] (setting [8]); 66% (inactive) in assay [6] (at 50.0 µM).

In the case of `O=C(C(=Cc1ccccc1)C(=O)c1ccccc1)c1ccccc1`, the growth inhibition in assay [1] (setting [7]) was 42% (inactive); in assay [1] (setting [8]) it was 92% (active); in assay [1] (at 50.0 µM), 86.5% (active) and 21.2% (inactive); in assay [2] (setting [7]) it was 54% (inactive); in assay [2] (setting [8]), 95% (active); in assay [2] (at 50.0 µM), 90.5% (active) and 7.7% (inactive). Further, the growth inhibition in assay [3] (setting [7]) was 50% (inactive); in assay [3] (setting [8]), 95% (active); in assay [3] (at 50.0 µM), 89.5% (active) and 18.9% (inactive); in assay [4] (setting [7]), 50% (inactive); in assay [4] (setting [8]) it was 89% (active); in assay [4] (at 50.0 µM), 83.8% (active) and -79.9% (inactive). In addition, the growth inhibition in assay [5] (setting [7]) was 84% (active); in assay [5] (setting [8]), 96% (active); in assay [5] (at 50.0 µM), 88% (active) and 51.6% (inactive); in assay [6] (setting [7]) it was 69% (inactive); in assay [6] (setting [8]), 94% (active); in assay [6] (at 50.0 µM), 87.8% (active) and 20.8% (inactive).

The values above are taken from PubChem BioAssay (NCI).
